# Results published in ChEMBL document CHEMBL4513216, “Probing the Open Global Health Chemical Diversity Library for Multistage-Active Starting Points for Next-Generation Antimalarials” (ACS Infect Dis, 2020).
# Hit rate of the full screen: of about 69,000 compounds, about 8,600 (12%) showed an effect of 50% or more. This is one part of a sample in which strong results are shown more often than they occur.
# System: Plasmodium berghei
# Experiment: Screen against P. berghei liver stage (PbLuc), transformed with Luciferase, at 10uM
# Format: functional, HepG2
# Details: tested at 10 uM
row,SMILES,INHIBITION [%]
1,O=C1CC2(CCN(Cc3ncc[nH]3)CC2)CN1Cc1ccc(Cl)cc1,12.4
2,CN1CCN(CC(C)(C)C)CC1CCO (stereo not given),-1.26
3,COCCO[C@@H]1CCN(C(=O)c2ccc(C)o2)[C@@H]1Cc1cccnc1,2.3
4,CCn1cnnc1C1CCN(C(=O)c2cc(F)ccc2OC)CC1,33.3
5,N#Cc1cccc(NC(=O)N(CC(F)F)C2CC2)c1,24.3
6,CN(C)Cc1ccc(N2CCN(CCOCC(F)(F)F)CC2)nc1,33.4
7,c1coc(CN2CCC3(CC2)COC(COCC2CCOCC2)C3)c1 (stereo not given),6.27
8,CCc1nc2n(n1)CC(Nc1cc(C)nc3ncnn13)CC2 (stereo not given),3.95
9,Cc1ccc(-c2nc(C(=O)NCC3CCOC3)cs2)cc1 (stereo not given),41.5
10,CN(Cc1nnc(C2CCC2)o1)C(C(N)=O)c1cccc(F)c1 (stereo not given),12.7
11,COCCOc1ccc(CNCC2CNc3cc(C)nn3C2)cn1 (stereo not given),25.995
12,O=C(C1CC(=O)N(c2n[nH]c3cc(Br)ccc23)C1)N1CCCC1 (stereo not given),-19.4
13,Cc1oncc1C(=O)N1CC2CC1(C(=O)N1CCCC1)C2,-15.9
14,O=C(c1cc(-c2ccco2)cs1)N1CCCC1,-12.2
15,O=C(c1ccoc1)N1CCOC2(COCCN(CC3CC3)C2)C1 (stereo not given),71.3
16,Cn1nc(Cn2cccn2)c2c1CN(Cc1ccsc1)C2,-41.8
17,CCc1cc(NCC(O)CN2CCCC2)ncn1 (stereo not given),18.5
18,CCN(CC)C(=O)[C@@H]1C[C@@H](NC(=O)c2cccn2C2CC2)CN1C,20.5
19,COc1ccc(OC)c(C(=O)N2CCC(Nc3cccnc3)CC2)c1,-5.08
20,Clc1ccc(OCCCN2CCOC(Cn3cncn3)C2)cc1 (stereo not given),66.2
21,O=C1CCC(=O)c2oc3ccc(Cl)cc3c2N1,34.2
22,COC(=O)c1ccc(N2CCN(C(=O)c3cc(C)on3)C(C)C2)cc1 (stereo not given),54.3
23,CC(C)c1nc(CN2CCc3onc(-c4cccc(F)c4)c3C2)no1,84.1
24,CCc1nnsc1C(=O)N1CCN(CC(O)CC)CC1 (stereo not given),17.8
25,COc1ccccc1N1CCN(Cc2ncc(C)c(OC)c2C)CC1=O,37.4
26,O=C1[C@H]2CN(Cc3ccccn3)C[C@H]2CN1c1ccsc1,56.7
27,Cc1ccc(OCCN(C)Cc2nccn2C)c(C)c1,55
28,CC(NC(=O)CCC(=O)c1cccs1)c1nnc2n1CCC2 (stereo not given),-31.5

row,SMILES,INHIBITION [%]
1,CC(C)c1cc(C(=O)N2CCOCC2CC(=O)c2ccco2)nn1C (stereo not given),-4.35
2,COc1ccccc1C1(CNCc2cccc(O)c2)CCOCC1,51.3
3,Cc1occc1C(=O)N1Cc2nccn2CC(CN2CCCC2)C1 (stereo not given),31.2
4,CCc1nc(N)nc(N(C)Cc2nncn2CCOC)c1C,73.5
5,Cc1nn(C)cc1CN1CCCC1c1cccc(Nc2nccs2)n1 (stereo not given),23.25
6,COc1cc(CNC(C)Cn2cccn2)cc(OC)c1 (stereo not given),25.1
7,N#Cc1ccc(C(=O)NS(=O)(=O)c2ccc(C#N)c(Cl)c2)cc1,57.2
8,COCc1noc(CN2CCCCC2CCc2cccs2)n1 (stereo not given),51.2
9,CNc1cc(C)nc(C2CN(Cc3cc[nH]n3)CCO2)c1 (stereo not given),67.7
10,CN(C)c1ccc(CNC(=O)NCCc2cccs2)cn1,-11.9
11,CCCNC(=O)Cn1c(-n2nc(C)cc2C)nc(CCC)cc1=O,54.2
12,c1ccc(OCCNC2CCCN(Cc3noc(C4CC4)n3)C2)cc1 (stereo not given),-52.5
13,CNc1cc2c(nn1)CCN(C(=O)c1coc(Br)c1)C2,3.73
14,COc1ccc(C(=O)C2CCCN(c3nccc(N)n3)C2)c(C)c1 (stereo not given),51.2
15,COc1ccc(OC)c(C2CCN(C3CCOCC3)C2)c1 (stereo not given),-68.6
16,CC(=O)N1CCCC1CCc1ccnc(-c2cncnc2)c1 (stereo not given),27.45
17,CC(CC(=O)N1CCCN(Cc2nccn2C)CC1)n1cccc1 (stereo not given),18.9
18,COCCCNc1c(-c2ccc(C)cc2)c(=O)c1=O,35.1
19,CC(C)OCc1ccc(CNC(=O)NC2(CO)CCCC2)cc1,46.1
20,O=C(NC1CC1)c1ccc2ccc(N3CCN(CC4CC4)CC3)n2c1,34.9
21,CC(C)CCn1c(=O)[nH]c2cn(-c3ccc(F)cc3)c(=O)n21,-15
22,CN(C)CC(=O)N1CCc2ncnc(-c3cncnc3)c2CC1,6.83
23,COc1cc(-c2nccn2CCn2cccn2)cc2c1OCO2,9.56
24,Cc1nn(C)c(C)c1C1CCCN1CC(=O)Nc1ccc(Cl)cn1 (stereo not given),-48.4
25,Cc1cc(O)cc(=O)n1CCCC(=O)Nc1n[nH]c2ccccc12,9.96
26,FC(F)(F)c1ccnc(N2CCCC(N3CCOCC3)C2)c1 (stereo not given),40.5
27,O=C(NC1CCS(=O)(=O)C1)N1CCN(c2cnccn2)CC1 (stereo not given),33
